We go through 40 sequences from the supplement of paper PMC6555819.

In this test the test system is VDR:RXRa (NR concentration 270 nM, RXRa partner concentration 90 nM). Nature of the test: PBM binding z-score (relative to random genomic background probes); higher = stronger binding; sequences stand for … in GC…GCGATTGACAGCGTAGAATGAAGG
Here is the method:
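Protein-binding microarray (Agilent 4x180K custom design, double-stranded 60-nt probes: 5' GC cap, 34-nt variable region, 24-nt constant primer region; full probe sequence given). Purified or IVT nuclear receptor:RXRα heterodimers (3:1 NR:RXRα, mostly 270:90 nM) or homodimers were incubated for 1 h in PBS with 2% milk and no ligand, then detected with Alexa488 antibodies. Fluorescence from o1-orientation probes (~5 replicates averaged) was converted to z-scores against 500 random hg19 background probes. Variable regions are seed direct-repeat (DR0–DR5) sites, all their single-nucleotide variants and half-site ablations.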
TCTTGTAGATCTGCAGGTTAAGAAAGCTGGCCAA displayed a PBM binding z-score of 0.239. For GTATATAGGTAATACAAGGTGAAAGTCCGATTGT, the PBM binding z-score was found to be 0.822.

In turn, TCTGCTAGGTCAGTTGGTCAGCTAACGAGCTGCC showed a PBM binding z-score of 0.166. With CAAGCTAGGTCAAGGTCAAAGTCGGTTTGTGCCA the figure was 5.24; with CATACAGGGTCAGCTATGCCAGAGTAGGGACGGC, 2.78; with CCTACTGGGCCAAAGATCATTGATTCCAATGCTC, -0.31. For the sequence CTCGAAACGTCGTGCTCAGGTGAGTATACCAAAC, the PBM binding z-score is -0.365. With CTTCCAAGGTGAACAAGGTCGTTGATTACTATTC, the PBM binding z-score amounted to 6.21. Regarding CCTAGTTGGTCAGGAGGTGACACACCGGATATGA, the PBM binding z-score came to 0.277. TCGAGTAGGTTAGTCGGGGTATTCAGCCAACATA: the PBM binding z-score came to 0.453.

Sequence AGAACGAGGGCACGCTGTGTTGATAGCAGAGTAG registered a PBM binding z-score of 0.783. As for GGAACGAGGGCATTCGAGTTGCTAGCATGGCGAT, the PBM binding z-score was determined as 2.71.

CACACTAGGTCAAGGTCAAAGTCGGTTTGTGCCA registered a PBM binding z-score of 5.17. As to TAGCCTAGGTCATTCGGGCCAGTATAGTGTCGGC, the PBM binding z-score came out at 3.94.

Sequence TGGCCTAGGTCAGATCGGGCCAGTATACGCTATA yielded a PBM binding z-score of 0.424.

With CCTACTGGCCCATCAGGTCATTGATATCAACGTT, the PBM binding z-score turned out to be 1.78.

GCTTACGGTTCAAAGGTTATAGCATGAATAGAAT showed a PBM binding z-score of 4.41. Sequence TCATATAGGTAAAAGGTGAAAGGCGGTGTGGTAA registered a PBM binding z-score of 1.39. In turn, AGAATGAGGTTAGGATCAGGGAAACAGAATACAT registered a PBM binding z-score of 0.51. In the case of CCTGCTAGGTCAATGATCAGCTAAAGCAGCTCGC, the PBM binding z-score worked out at 0.447.

As for AGAATAAGGTTACCAAAGATCAGGGAAACGCTTG, the PBM binding z-score worked out at 0.872.

TCTCGGAGGACTCGAAGGTCAGAGCTTTCCAGAG displayed a PBM binding z-score of 0.759. With TCATATAGGTAGAAGGTGAAAGTCGGTGTGGTAA the figure was 0.866; with CGTCCAATGTCAATGCTAGGTCAGTGAAAGCATT, 0.803; with CGATCTAGGTCATTGACAGGACAGTGAATAGTAA, 2.09. For TCTCTTAGTTGATTAGGGCAACCGAAACAGCGGA, the PBM binding z-score worked out at 0.558.

For the sequence CAAACTAGGTCAAGAGGTCAAAGACCGCTTCCCG, the PBM binding z-score amounted to 5.93. With AGAACGAGAGCACGCTGAGTTGATAGCAGAGTAG the figure was -0.462; with CAAACTGGGTCAAAGGTCAAAGTCGAGCCAACCA, 6.65; with TCTGCTAGGTCAATTGGTCAGCTAACGAGCTGCC, 0.925. For the sequence GATACAGGGTCAGCTAGAGGCCAGAATATGGAAA, the PBM binding z-score was 3.19. For CATAGTTGGTCAGGAGGTCACACACCGGATATGA, the PBM binding z-score turned out to be 3.94. Consider AGTCAAAGTACACTAGGTAACGTAAGATTCAGCT, for which the PBM binding z-score was -0.00797. The sequence AATACAGGGTCACCAGGCCAGAGTAGGTACGAAT gave a PBM binding z-score of 4.82. ATCTCTAGGTAAAGTTGAGTGAAAGATCGATAGA returned a PBM binding z-score of 0.152. On to TATACAGGGTCAAAGGCGAGAGTACGAATGTCGA, for which the PBM binding z-score was determined as 4.59. CCTATTAGTCGACCATAAGGGCAACCGAAGCTCG showed a PBM binding z-score of 0.145. The sequence ATATGTATGTTACATCCGGGTCATTCAGGCTATG returned a PBM binding z-score of 3.02. For the sequence TCATATAGGTTATACAGGTGAAAGTCGGCATCTA, the PBM binding z-score was found to be 2.48. As for CGTCCAAGGTCATAGGAGGTCAGTGCAGACAGAT, the PBM binding z-score is 6.74.
